D2 PAM-1: HTS Assay for Positive Allosteric Modulators of the Human D2 Dopamine Receptor: Primary Screen for Potentiators. 0.34% of 340,000 active. D(2) dopamine receptor (Homo sapiens), P14416. potentiation, % at 10 µM. HEK293 T-REx D2, calcium flux, EC20 dopamine potentiation. AID 485347, 2010;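 active = potentiation over 3 SD above the plate norm, cut at about 30% in these data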; also: 0% is about no effect
Target sequence (P14416 whole entry, looked up): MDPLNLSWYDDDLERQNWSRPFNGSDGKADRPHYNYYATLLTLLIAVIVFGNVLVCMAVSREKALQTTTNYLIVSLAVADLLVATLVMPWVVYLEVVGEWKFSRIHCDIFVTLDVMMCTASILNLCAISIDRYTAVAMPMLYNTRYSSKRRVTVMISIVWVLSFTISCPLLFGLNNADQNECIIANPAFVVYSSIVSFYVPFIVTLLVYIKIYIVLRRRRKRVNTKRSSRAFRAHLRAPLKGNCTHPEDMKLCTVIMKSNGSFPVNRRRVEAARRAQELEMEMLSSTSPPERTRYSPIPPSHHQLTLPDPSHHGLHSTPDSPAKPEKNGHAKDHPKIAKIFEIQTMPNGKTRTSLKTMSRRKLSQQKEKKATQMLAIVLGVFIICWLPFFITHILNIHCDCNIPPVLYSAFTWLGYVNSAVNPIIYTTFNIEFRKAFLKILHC
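Primary screen. Calcium kinetics in induced HEK293 T-REx D2 cells: compound pre-addition 180 s, EC20 dopamine, 180 s more.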
D2 antagonist: HTS Assay for Allosteric Antagonists of the Human D2 Dopamine Receptor: Primary Screen for Antagonists | AID 485344, 2010 | HEK293 TREx D2 cells, calcium flux, dopamine EC80 | 2% of 340,000 active | inhibition, % at 10 µM | D(2) dopamine receptor (Homo sapiens), P14416; in the data active = inhibition above about 30%; inactive = below that, where a call was filed; also: 0% is about no effect
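In this primary screen, negative modulation is detected by tracking calcium flux after an EC80 dopamine challenge in inducible HEK293 T-REx D2 cells preexposed to test compound for 180 s.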
D2 ag-1: HTS Assay for Allosteric Agonists of the Human D2 Dopamine Receptor: Primary Screen for Agonists; HEK293 T-REx D2 cells, calcium flux agonist mode; D(2) dopamine receptor (Homo sapiens), P14416; activation, % at 2 µM; 0.53% of 340,000 active; AID 485358, 2010;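 active = activation over 3 SD above normal in the single-dose calcium agonist read, cut at about 30% in these data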; also: 0% is about no effect
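Tetracycline-induced HEK293 Trex cells with D2 receptor force-coupled to calcium signaling, plated overnight at 30 C and loaded with no-wash calcium dye. Calcium flux read kinetically for 180 s after compound addition; responses flag agonists.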
D2 ag-2: Beta-Arrestin HTS for Positive Allosteric Modulators of the Human D2 Dopamine Receptor: Agonists; DiscoveRx PathHunter D2 beta-arrestin, luminescence, 90 min; 100% = 57 uM dopamine signal; activation, % (no concentration beside the values); 0.084% of 360,000 active; in the data active = activation above about 40%; inconclusive = between about 15% and that limit
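Agonist mode: compounds alone added to overnight-plated D2 PathHunter cells for 90 min at 37 C, with 57 uM final dopamine (EC100) defining full response. Beta-arrestin recruitment detected by chemiluminescent reagent, read after 1 h at ambient temperature.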
D2 PAM-2: Beta-Arrestin HTS for Positive Allosteric Modulators of the Human D2 Dopamine Receptor: Potentiators. 0.23% of 360,000 active. D(2) dopamine receptor (Homo sapiens), P14416. potentiation, % (test concentration not listed). DiscoveRx D2 beta-arrestin cells, luminescence, 90 min; 100% = 57 uM dopamine signal; in the data active = potentiation above about 50%; inconclusive = mostly about 30% to 49%
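PathHunter beta-arrestin assay in DiscoveRx D2 cells. Compounds were added with an EC20 of dopamine (50 nM final) for 90 min at 37 deg C. Luminescence was read 1 h after detection reagent, with 57 uM dopamine as the EC100 control.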
The depositor's hits bear a star; ? = inconclusive; / = no result given; ! = not confirmed by another sample. Shown are actives, neighbours in structure and some others; about 2.4% of the full set was active somewhere.

SMILES | D2 PAM-1 | D2 antagonist | D2 ag-1 | D2 ag-2 | D2 PAM-2
COc1ccc(OCC(=O)Nc2c(C(=O)N(CCN(C)C)Cc3ccco3)oc3ccccc23)cc1 | 31* | -3 | 1 | -4 | -30
COC(=O)[C@@H]1C[C@@H]2CC[C@@H](O)C[C@@H]2N1Cc1ccc(OC)cc1 | 9 | 39* | 1 | -2 | -4
Cc1nn2c(=O)cc(COC(=O)c3ccccc3NC(=O)C(C)C)nc2s1 | -3 | / | -1 | / | /
CC(C)(C)c1ccc2c(c1)OC(C(=O)N/N=C\c1ccccn1)CO2 (configuration not stated) | 21 | 13 | 1 | 1 | 0
OCC[C@@H]1C[C@H](O)[C@@H](O)[C@@]2(Cc3ccccc3CO2)O1 | 3 | 5 | -1 | -2 | -14
OCCN1CCN(c2ncnc3sc4c(c23)CCCC4)CC1 | 16 | 0 | 1 | 7 | -4
O=C(NC1CCN(Cc2ccccc2)CC1)C12CC3CC(CC(C3)C1)C2 | -29 | 32* | 1 | -2 | -16
CCOC(=O)C1CCN(Cc2ccccn2)CC1 | -15 | -6 | 27 | / | /
COC(=O)C1(C(F)(F)F)N=C(C(F)(F)F)Nc2ccc(Cl)cc21 (configuration not stated) | / | / | / | 2 | -10
CN(C)CCN(Cc1ccc(Cl)cc1)c1ccccn1 | -21 | 59* | 1 | -3 | -22
CCCn1c(=O)c2sccc2n2c(CCCC(=O)NC3CCC(C)CC3)nnc12 (configuration not stated) | / | / | 0 | / | /
Cn1c(=O)c2c(nc(N3CCN(c4ccc([N+](=O)[O-])cc4)CC3)n2C)n(C)c1=O | 3 | 34* | 0 | -19 | -5
CCOC(=O)C1=C(CN(CC)Cc2ccccc2)NC(=O)NC1c1ccc(OC(C)C)cc1 (configuration not stated) | 2 | / | 1 | / | /
Clc1ccc(SCCOCCN2CCc3ccccc3C2)cc1 | -23 | 50* | 0 | -3 | -8
COc1ccc(-c2nc3ccc(NS(=O)(=O)c4ccc(C)cc4)cc3o2)cc1 | -1 | / | / | / | /
COC(=O)CC(NC(=O)c1ccco1)c1cccc2ccccc12 (configuration not stated) | 10 | 8 | 0 | -1 | -10
CCCCC1CCC(C(=O)Nc2ccccc2N2CCOCC2)CC1 (configuration not stated) | 11 | 33* | 1 | -1 | 17
CNCCC=C1c2ccccc2C=Cc2ccccc21 | / | / | / | -8 | -34
CN1CCC(=C2c3ccccc3CC(=O)c3sccc32)CC1 | 10 | 8 | 2 | -3 | -27
O=C(NCC(c1ccco1)N1CCCC1)c1cn(-c2ccccc2)nc1-c1ccc(F)cc1 (configuration not stated) | -22 | 76* | -1 | -4 | -49
O=C(O)CCCn1cc(NC(=O)COc2ccc([N+](=O)[O-])cc2)cn1 | 31* | -6 | 0 | -1 | -1
Cc1cc(=O)oc2c3c(cc(OCC(=O)NCc4ccco4)c12)OC(C)(C)CC3 | -11 | 14 | -1 | -3 | -11
COc1ccc(C)cc1NC(=O)C(NS(=O)(=O)c1cccs1)c1ccccc1 (configuration not stated) | 0 | / | / | / | /
Cc1ccc(/C=N\NC(=O)c2ccc3c(c2)OCO3)o1 | -24 | 32* | 0 | -1 | -16
Cc1ccc(CNC(=O)c2cc3c(s2)CN(Cc2ccccc2)C3)cc1 | -13 | 39* | 0 | -1 | -14
CN(c1ccccc1)S(=O)(=O)c1cccc(C(=O)NCc2ccccc2CN2CCCC2)c1 | -31 | 39* | 0 | -2 | -33
O=c1oc(-c2ccc(O)c(O)c2)cc2cc(O)cc(O)c12 | / | / | / | ? | 51*
CN(C)C1(CNC(=O)COc2ccc(C(C)(C)C)cc2)CCCCC1 | -2 | / | 0 | / | /
